# NADH enzymes: blocks coupling enzymes of NAD/NADH assays | coupled PK/LDH NADH assays, four targets | IC50, µM (highest dose often 10 µM), inactives show top-dose inhibition | 65,000 compounds, 0.02% hits;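 active means single-dose screening hits from any of four coupled enzyme assays that gave an IC50 when retested across doses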;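 further: the DPM-DC format reads NADH fluorescence rather than 340 nm absorbance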
# A340 absorber: compounds absorbing at 340 nm; fold change at 10 µM; 65,000 tested, under 10 active; AID 708; compound absorbance at 340 nm, fold over control;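 active means at 10 µM dose, initial 340 nm absorbance at least 2 fold that of control wells; inactive means change under 2 fold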;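 further: initial absorbance extrapolated from kinetic A340 decline of NADH oxidation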
# Spn MK inh: S. pneumoniae mevalonate kinase inhibition; inhibition, % at 10 µM; 65,000 compounds, 0.48% hits; AID 555; purified MK, PK/LDH-coupled NADH absorbance 340 nm;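 active means ranked among the strongest by inhibition in the single 10 µM screen, a fixed top-ranked set picked for dose follow-up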
# DPM-DC inhibit: S. pneumoniae DPM-DC inhibition; purified DPM-DC, PK/LDH coupled NADH fluorescence; calls only at 10 µM; 65,000 compounds, 0.49% hits;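 active means the 320 compounds with the highest percent inhibition in the single-dose primary screen, excluding strongly autofluorescent ones, cut at about 32% in these data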;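 further: kinetic rate of NADH fluorescence loss reporting ADP formed by the decarboxylase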
# PMK inhibit: blocks S. pneumoniae phosphomevalonate kinase; AID 539; 65,000 compounds, 0.49% hits; inhibition, % at 10 µM; purified PMK, PK/LDH-coupled NADH absorbance 340 nm;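 active means top-ranked compounds by inhibition in the single 10 µM screen, taking a fixed number of the strongest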;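 further: 0% = full reaction with DMSO carrier and 100% = background rate without enzyme reaction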
# Autofluor 339: intrinsic fluorescence of library compounds, ex339/em460 – biochemical, MLSMR library, data from DPM-DC assay, artefact control, profiling panel | fluorescence fold increase at 10 µM | 65,000 compounds, 5.5% hits | AID 709 | compound autofluorescence, ex339/em460 nm, NADH buffer; hits give high values; 1 = no-compound wells, NADH background;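 active means at 10 µM, mean starting fluorescence two-fold or more over control wells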;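 further: signal is the first read of a kinetic run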
# Numbers without * were called inactive; i = inactive; . = not tested or not shown; + = active, no number. Compounds with a hit are over-represented: about 6.5% of the library has one in this group of screens.
SMILES,NADH enzymes,A340 absorber,Spn MK inh,DPM-DC inhibit,PMK inhibit,Autofluor 339
CCOC(=O)C1CCN(C(=O)c2cc3cc4cc(OC)ccc4nc3o2)CC1,6%,1,0,.,11,5.1*
CCOc1ccc(OCC)c(NC(=O)CN2CCN(c3cccc(C)c3C)CC2)c1,21%,1.1,62*,i,0,1.1
CCOC(=O)CCc1nc2ccccc2[nH]c1=O,11%,1.1,5,i,12,2.2*
Cc1cc(C)n(C(=O)C(C)N2C(=O)c3ccccc3C2=O)n1 (configuration not stated),4%,1,5,i,6,1.1
CCOC(=O)c1nc(-c2ccccc2)oc1N(C)C,5%,1.1,0,.,9,4.9*
COc1ccccc1-c1c(C)c(C)nc(N)c1C#N,9%,1.1,8,i,8,2.4*
CCOC(=O)N1CCN(S(=O)(=O)c2ccc(C(=O)Nc3nc4c(s3)CC(C)CC4)cc2)CC1 (configuration not stated),14%,1.1,13,.,15,4.6*
O=C(Nc1ccc(F)cc1F)c1cc2ncc(Br)cn2n1,5%,1,6,i,2,1.1
Cc1c(C(=O)O)cnc2cc(-c3ccc(Cl)cc3)nn12,7%,1.1,9,.,4,2.1*
Cc1coc2c(C)c3oc(=O)c4c(c3cc12)CCC4,8%,1.1,7,i,9,1.9
Cc1ccc2nc(CCc3nc4ccc(C)cc4o3)oc2c1,6%,0.99,.,i,11,1.1
CC(C)n1c2ccccc2c2nc3ccccc3nc21,5%,1.1,0,i,0,2.7*
COc1ccc(CN2CCN(C(=O)CC(C)C)CC2)c(OC)c1OC,18%,1,53*,i,1,1.1
N#CC(c1nc2ccccc2nc1N1CCCC1)S(=O)(=O)c1cccs1 (configuration not stated),11%,1.1,9,i,9,2.7*
CCC(C)NC(=O)CSc1nc2ccc(N3CCOCC3)cc2c(=O)n1CCc1ccccc1 (configuration not stated),10%,0.99,10,i,11,2.3*
N#Cc1nc(-c2cccs2)oc1NCc1ccc2c(c1)OCO2,4%,1.1,7,.,0,2.4*
Cc1cc(OCc2nn[nH]n2)c2c(C)c(CC(=O)O)c(=O)oc2c1,3%,1.1,0,.,6,3.9*
COc1ccc2c(c1)CCc1c(C(=O)Nc3ccc(OC)c(OC)c3)noc1-2,5%,0.99,0,i,16,2.2*
CC(=O)/C=C(\C)Nc1ccc(-c2cnc(-c3ccccc3)o2)cc1,9%,1.2,15,.,2,2.2*
CN(C)C=Nc1ccc2nn(-c3ccccc3)nc2c1,5%,1.2,10,.,0,2.2*
CC(C)c1cc(C(=O)Nc2ccc3c(c2)OCO3)no1,2%,1,3,i,4,1
COc1ccc(-c2cc3nc(C)c(CCC(=O)N4CCCCC4)c(C)n3n2)c(OC)c1,21%,1.1,0,i,40*,2
O=C(NCC1CCCO1)c1coc2nc3ccccc3nc12 (configuration not stated),16%,1.1,2,+,14,2.5*
CCCN1c2cccc3cccc(c23)S1(=O)=O,7%,1.1,12,.,2,2.2*
Cc1cc(C)n2nc3ccccc3c2n1,4%,1.1,2,i,10,2
SMILES,NADH enzymes,A340 absorber,Spn MK inh,DPM-DC inhibit,PMK inhibit,Autofluor 339
COc1ccc(Cn2c3nc4ccccc4nc3c3c(=O)n(Cc4ccco4)cnc32)cc1,5%,1.1,8,i,0,1.8
Cc1ccc(Cn2c(=N)c(C(=O)NCc3ccco3)cc3c(=O)n4ccccc4nc32)cc1,6%,1,0,i,17,1.9
COc1ccc(-c2noc(-c3ccccc3F)n2)cc1,5%,1,4,i,8,1.1
COc1ccc(-c2ccc(-c3noc(C(C)C)n3)c(OC)n2)cc1,4%,1.1,7,.,0,4*
Cc1ccc(C(=O)Nc2sc3c(c2C(=O)O)CCCCC3)o1,7%,1.2,0,i,14,1.1
Cc1c(C(=O)OC(C)CCN(C)C)oc2ccccc12 (configuration not stated),10%,1,4,i,7,1.1
FC(F)(F)c1cc(-c2ccco2)nc(-n2nc(C(F)(F)F)cc2C2CC2)n1,11%,1,5,i,12,3.4*
COc1ccc(Cn2c(N)c(C#N)c3nc4ccccc4nc32)cc1OC,2%,1,0,.,9,1.9
Cc1noc(C)c1CSc1nnc(-c2ccccc2F)n1CCc1ccccc1,6%,0.99,3,i,14,1
Cc1ccc(S(=O)(=O)C(C#N)c2nc3ccccc3nc2N2CCC(C)CC2)cc1 (configuration not stated),9%,1,6,i,12,1.6
Cc1ccc(-c2nnc(-c3ccc(NC(=O)c4ccco4)cc3)o2)cc1,13%,1.1,0,i,11,3*
CC(C)(C)OC(=O)N1CCOCCOCCN(C(=O)OC(C)(C)C)CCOCCOCC1,2%,0.99,11,i,0,0.99
CCOC(=O)C1CCCN(C(=O)CNC(=O)Cn2ccc3ccccc3c2=O)C1 (configuration not stated),4%,1.1,12,i,0,1.1
COc1ccc(C(=O)CSc2nnc(-c3ccc(C)cc3)o2)cc1,3%,1,12,i,10,1.1
CC(O)c1cccc(NC2=CC(=O)CC(C)(C)C2)c1 (configuration not stated),8%,1.1,10,i,6,1.1
COc1ccccc1CC1(C)NC(=O)N(CC(=O)Nc2cc(C)on2)C1=O (configuration not stated),3%,1,9,i,13,1
CC(C)Cc1cc(-c2ccco2)c(C#N)c(N)n1,9%,1.1,7,.,10,2.2*
Cc1ccc(OCCN2CCCCCC2)c(C)c1,5%,1,6,i,10,1.1
CCOC(=O)C1=C(C)NC2=C(C(=O)CC(C)(C)C2)C1c1cccc(C)n1 (configuration not stated),9%,1.1,8,.,9,4.9*
CCC(C)(C)n1nnnc1C(CC(C)C)N1CCC(C(N)=O)CC1 (configuration not stated),10%,1,0,i,22,0.99
COc1ccc2nc(NCCCNC(=O)c3cc(OC)c(OC)c(OC)c3)c(C#N)cc2c1,9%,1,0,.,17,3.1*
COc1ccc(C(=O)N2CCc3cc(OC)c(OC)cc3C2)cc1OC,3%,1.1,4,i,6,1.1
COc1cc(CNc2ccc3[nH]c(=O)[nH]c3c2)ccc1OCC(=O)NC(C)(C)C,9%,0.99,5,.,13,4.9*

# Assay outcomes deposited in PubChem by SRMLSC.
